# Hits are enriched below; roughly 10% of the tested compounds scored in any of these assays.
# GPT2 inhibitor = blocks human glutamate pyruvate transaminase 2. Potency, µM (titrated, usually from 57.7 µM), without a hit: at the top dose activity change, negative = inhibition, usual class: inhibitors. Recombinant GPT2, coupled pyruvate oxidase/HRP Amplex Red fluorescence. AID 1671188. 0.25% of 100,000 active; further: on the % scale 0 is the no-effect control and ±100 the full control effect; nearly all actives have a fitted effect of over 60% in size
#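 Recombinant GPT2 (10ng/uL) with 250uM a-KG and 2mM L-alanine, 30 min at room temperature, in HEPES pH 7.5 buffer. Pyruvate detected by pyruvate oxidase/HRP/Amplex Red fluorescence after 30 min in the dark; AOA (50uM) as positive control.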
# NPR1 antag = blocks ANP-stimulated signaling of human Npr1 receptor. HEK293 hNpr1 GloSensor cGMP, ANP-stimulated luminescence. Potency, µM (doses to about 46.3 µM), for the others: at the highest dose activity change, negative = inhibition, actives largely listed as inhibitors. 1.6% of 76,000 active; calls by dose curve; further: on the % scale 0 is the no-effect control and ±100 the full control effect; nearly all actives have a fitted effect of over 60% in size
#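 Compound pre-incubated 30 min at room temperature on GloSensor-loaded HEK293 cells stably carrying hNpr1 and the pGS-40F cGMP biosensor. Stimulation uses hNppA at 0.1 nM final; luminescence is taken at baseline and 20 min post-agonist.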
# Luciferase inh = blocks purified firefly luciferase enzyme activity; 2.5% of 76,000 active; P08659; AID 1347043; Potency, µM (titrated, usually from 115 µM), actives largely listed as inhibitors; purified P. pyralis luciferase, luminescence, biochemical; further: on the % scale 0 is the no-effect control and ±100 the full control effect; nearly all actives have a fitted effect of over 65% in size
#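 Cell-free enzyme assay, 10nM P. pyralis luciferase, luciferin and ATP each at 10uM. Inhibition profiled over a 6-point titration, read as luminescence.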
# 3T3 cytotox = cytotoxic compounds in NIH 3T3 cells. NIH 3T3 viability, CellTiter-Glo ATP luminescence, 48-72 h. Potency, µM (top dose mostly 96.7 µM), for inactives: at the top dose activity change, negative = cytotoxicity, usual class: inhibitors. 4.3% of 94,000 active; further: on the % scale 0 is the no-effect control and ±100 the full control effect; nearly all actives have a fitted effect of over 55% in size
#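 Cytotoxicity was measured by CellTiter-Glo ATP luminescence after 48 or 72 h compound exposure at 37 °C. Mouse NIH 3T3 fibroblasts were seeded at 400 cells/well and dosed by 23 nL pin transfer.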
# HEK cytotox = cytotoxic compounds in HEK 293 cells | Potency, µM (series often up to 115 µM), inactives show at the top dose activity change, negative = cytotoxicity, most hits filed as inhibitors | HEK 293 viability, ATP luminescence (CellTiter-Glo), 48-72 h | 6.6% of 94,000 active | AID 1345083; further: on the % scale 0 is the no-effect control and ±100 the full control effect; nearly all actives have a fitted effect of over 60% in size
#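 250 HEK 293 cells/well; compound by pintool; incubated 48 or 72 hr at 37 degree Celsius; CellTiter-Glo added, 10 min RT, luminescence imaged.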
# NPR1 antag cnf = hNpr1 antagonism, confirmation assay. 76% of 1,400 active. Potency, µM (doses to about 57.6 µM), inactives show at the top dose activity change, negative = inhibition, hits mostly inhibitors. HEK293 hNpr1 cGMP GloSensor luminescence, ANP-stimulated. shares compounds with NPR1 antag; calls by dose curve; further: nearly all actives have a fitted effect of over 70% in size
# NPR2 antag = hNpr2 antagonism, selectivity versus Npr1 | shares compounds with NPR1 antag | HEK293 hNpr2 GloSensor cGMP luminescence, CNP-stimulated | Potency, µM (highest dose often 57.6 µM), for the others: at the highest dose activity change, negative = inhibition, actives largely listed as inhibitors | 67% of 1,400 active | AID 1347046; calls by dose curve; further: nearly all actives have a fitted effect of over 70% in size
# Target sequence (P20594 whole entry, looked up): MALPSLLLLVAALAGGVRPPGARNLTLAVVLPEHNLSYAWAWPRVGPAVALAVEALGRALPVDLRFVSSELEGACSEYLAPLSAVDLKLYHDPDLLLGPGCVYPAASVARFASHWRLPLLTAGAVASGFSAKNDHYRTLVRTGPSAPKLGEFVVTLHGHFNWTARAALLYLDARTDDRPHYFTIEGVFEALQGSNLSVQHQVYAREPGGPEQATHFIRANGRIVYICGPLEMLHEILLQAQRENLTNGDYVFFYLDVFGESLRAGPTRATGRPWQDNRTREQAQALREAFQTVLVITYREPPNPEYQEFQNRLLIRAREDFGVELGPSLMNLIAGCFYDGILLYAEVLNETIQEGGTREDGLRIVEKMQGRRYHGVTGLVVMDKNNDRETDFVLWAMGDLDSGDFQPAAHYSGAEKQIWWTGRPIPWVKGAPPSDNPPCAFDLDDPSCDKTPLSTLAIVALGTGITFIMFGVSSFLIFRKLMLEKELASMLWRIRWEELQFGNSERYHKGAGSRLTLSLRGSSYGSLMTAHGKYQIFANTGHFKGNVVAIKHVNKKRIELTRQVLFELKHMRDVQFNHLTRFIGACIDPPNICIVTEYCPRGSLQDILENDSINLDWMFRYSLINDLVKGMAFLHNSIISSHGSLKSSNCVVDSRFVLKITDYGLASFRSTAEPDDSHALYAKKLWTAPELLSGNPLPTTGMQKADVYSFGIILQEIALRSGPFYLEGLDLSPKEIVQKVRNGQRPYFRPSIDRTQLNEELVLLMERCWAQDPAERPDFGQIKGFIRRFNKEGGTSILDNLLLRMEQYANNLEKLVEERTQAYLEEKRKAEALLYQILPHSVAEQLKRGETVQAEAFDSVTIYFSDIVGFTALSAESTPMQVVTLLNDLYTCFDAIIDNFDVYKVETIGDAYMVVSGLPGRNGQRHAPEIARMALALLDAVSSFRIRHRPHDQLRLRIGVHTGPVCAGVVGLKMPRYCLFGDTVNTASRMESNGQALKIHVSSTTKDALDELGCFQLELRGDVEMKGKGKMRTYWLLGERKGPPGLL
# FLuc inh counter = counter-screen for Npr1 antagonists: firefly luciferase inhibitors; shares compounds with NPR1 antag; Potency, µM (doses to about 57.6 µM), inactives show top-dose activity change, negative = inhibition, actives largely listed as inhibitors; 0.7% of 1,400 active; purified FLuc enzyme, luminescence, Km substrate; further: 0% is about no effect
# GloSensor ctrl = counter-screen for Npr1 antagonists: GloSensor control cell line | shares compounds with NPR1 antag | HEK293 GloSensor cGMP, SNP-stimulated, luminescence | Potency, µM (doses to about 57.6 µM), for inactives: at the highest dose activity change, negative = inhibition, actives largely listed as inhibitors | 69% of 1,400 active | AID 1347051; calls by dose curve; further: on the % scale 0 is the no-effect control and ±100 the full control effect; nearly all actives have a fitted effect of over 70% in size
# Active calls of the source: *; i = inactive; u = inconclusive; x = no result shown; [ ] = remark or other dose. Unless noted, the call rests on the fitted dose curve; in most records, active means well fitted curve in the direction sought with a large enough effect; inconclusive means small, poorly fitted or top-dose-only effect, or another doubt; inactive means no such curve, though single readings can be large; an effect the other way counts as inactive or inconclusive. Potency means the concentration at half of the fitted maximal effect.
SMILES,GPT2 inhibitor,NPR1 antag,Luciferase inh,3T3 cytotox,HEK cytotox,NPR1 antag cnf,NPR2 antag,FLuc inh counter,GloSensor ctrl
c1cc2c(cc1-c1noc(-c3nc(-c4ccc5c(c4)OCO5)no3)n1)OCO2,i,-9%,i,i,13%,x,x,x,x
O=C(Cn1ccn2nc(-c3ccccc3)c(CO)c2c1=O)Nc1cccc(Br)c1,i,-21%,i,-26%,u,x,x,x,x
O=C(c1ccc(F)cc1)N1CCCN(c2cc(-c3ccc(F)cc3)[nH]n2)CC1,-1%,-1%,i,-24%,u,x,x,x,x
Cc1ccc(C(=O)N2CCC3(CC2)CCN(Cc2cccs2)c2ccccc2O3)cc1,-16%,2%,i,u,u,x,x,x,x
COc1ccc(C(=O)NCCc2noc(-c3ccccc3)n2)cc1F,-25%,u,i,u,u,u,-17%,1%,7%
O=C(Nc1ccc(Cl)cc1Cl)c1cn2c(n1)CN(C(=O)c1ccccc1)CC2,i,x,x,u,u,22µM*,22µM*,-10%,19µM*
O=C1COc2ccc(-c3cccnc3)nc2CN1Cc1ccc(C(F)(F)F)cc1,u,-17%[70.6 µM],i,u,u,x,x,x,x
c1cncc(CN2CCC[C@H]2c2nc(-c3ccc(-n4ccnc4)nc3)no2)c1,1%[88.5 µM],4%[70.6 µM],i,-13%[138 µM],u,x,x,x,x
COc1cc(CN2CCC(C)(NC(C)=O)CC2)cc(-c2ccncc2)c1,x,x,x,x,x,22µM*,8.9µM*,2%[86.2 µM],-18%[86.2 µM]
O=Cc1ccccc1-c1cccc(O)c1,-5%[88.5 µM],x,x,u,u,u,50µM*,u,u
O=C(Nc1nccs1)C1CC(=O)N(c2n[nH]c3cc(Br)ccc23)C1 (stereo not given),1%,-20%,i,u,u,x,x,x,x
CC(C)NC(=O)N1CCCN(c2ccc3nnc(C4CC4)n3n2)CC1,x,x,x,-24%,-3%,x,x,x,x
O=C(CNC(=O)c1cccc(-c2ccsc2)c1)NC1CC1,x,x,x,-30%[138 µM],u,x,x,x,x
O=C(Cn1nc2n(c1=O)CCCCC2)Nc1ccc(Cl)cc1,5%,2%,i,i,-2%,x,x,x,x
CN1CCCC2(C1)CN(Cc1cccnc1)c1ccc(C(=O)Nc3ccc(F)cc3)cc12 (stereo not given),-2%[88.5 µM],3%[70.6 µM],i,u,u,x,x,x,x
O=C(c1ccc(F)cc1Cl)N1CCC(Cc2nc(-c3ccccc3)no2)CC1,-26%,5.6µM*,i,u,u,5.4µM*,5.4µM*,-1%,4.3µM*
c1cc(NC2CCNCC2)nc(-c2cnc3ccccn23)c1,3%,x,x,x,x,x,x,x,x
CN(C)C(=O)c1cc(-c2ccccc2F)cc2c1OCCN2Cc1cccnc1,u,-25%[70.6 µM],i,-28%[138 µM],u,u,-25%[86.2 µM],1%[86.2 µM],-25%[86.2 µM]

# Source: PubChem BioAssay
